Data as given in PubChem BioAssay AID1159580 (chemical genetic matrix, 2015).
Values joined by “and” are separate entries in the source; they are usually repeats but may differ in a detail not shown here. Identical values can stand only once. The whole screen tested about 5,500 compounds, of which about 2,000 (36%) were called active. Not shown: some 18% with an inconclusive outcome. No stated cut-off is given here; in the data, active means normalized growth mostly below about 0.91 (no sharp cut-off); inconclusive means no clear call, values can overlap the other calls; inactive means mostly above about 0.92. The list shows a part of the results.

Assay: chemical genetic growth profiling, strain panel (AID 1159580);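 further: tested at 20 µM; growth read once vehicle control cultures reached saturation at 30 °C; 1 = growth at the plate median or of vehicle wells; lower values mean less growth of the strain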
Conditions: growth OD

Measured: normalized growth

CN(C)C(=O)C(CCN1CCC(O)(c2ccc(Cl)cc2)CC1)(c1ccccc1)c1ccccc1
inactive: S. cerevisiae deletion strains, locus YJR075W, strain HOC1, hits give low values 1.01 and 0.984 | S. cerevisiae deletion strains, locus YKL009W, strain mrt4, hits give low values 1.01 | S. cerevisiae deletion strains, locus YKL068W, hits give low values 1 | S. cerevisiae deletion strains, locus YKL085W, strain MDH1 (second series), hits give low values 1.01 | S. cerevisiae deletion strains, locus YKL085W, strain MDH1, hits give low values 1.01 | S. cerevisiae deletion strains, locus YKL160W, strain elf1, hits give low values 0.973 | S. cerevisiae deletion strains, locus YKL190W, strain CNB1, hits give low values 0.997 | S. cerevisiae deletion strains, locus YKR001C, strain vps1, hits give low values 1.01 | S. cerevisiae deletion strains, locus YKR026C, strain gcn3, hits give low values 0.997 | S. cerevisiae deletion strains, locus YKR091W, strain srl3, hits give low values 0.991 | S. cerevisiae deletion strains, locus YLL001W, strain dnm1, hits give low values 0.971 | S. cerevisiae deletion strains, locus YLL026W, hits give low values 0.987 | S. cerevisiae deletion strains, locus YLL041C, strain sdh2, hits give low values 1 | S. cerevisiae deletion strains, locus YLR027C, strain aat2, hits give low values 0.976 | S. cerevisiae deletion strains, locus YLR039C, strain RIC1, hits give low values 1.05 | S. cerevisiae deletion strains, locus YLR058C, strain SHM2, hits give low values 1 | S. cerevisiae deletion strains, locus YLR102C, strain apc9, hits give low values 1.01 | S. cerevisiae deletion strains, locus YLR113W, strain HOG1, hits give low values 0.988 | S. cerevisiae deletion strains, locus YLR221C, strain rsa3, hits give low values 1 | S. cerevisiae deletion strains, locus YLR258W, strain gsy2, hits give low values 0.995 | S. cerevisiae deletion strains, locus YLR262C, strain YPT6 (second series), hits give low values 1.03 | S. cerevisiae deletion strains, locus YLR262C, strain YPT6, hits give low values 0.991 | S. cerevisiae deletion strains, locus YLR268W, strain sec22, hits give low values 1.04 | S. cerevisiae deletion strains, locus YLR320W, strain mms22, hits give low values 0.932 | S. cerevisiae deletion strains, locus YLR330W, strain CHS5, hits give low values 0.993 | S. cerevisiae deletion strains, locus YLR342W, strain FKS1 (second series), hits give low values 0.946 | S. cerevisiae deletion strains, locus YLR342W, strain FKS1, hits give low values 0.955 | S. cerevisiae deletion strains, locus YLR357W, strain rsc2, hits give low values 0.994 | S. cerevisiae deletion strains, locus YLR370C, strain arc18, hits give low values 1 | S. cerevisiae deletion strains, locus YLR371W, strain rom2, hits give low values 1.01 | S. cerevisiae deletion strains, locus YLR384C, strain iki3, hits give low values 0.996 | S. cerevisiae deletion strains, locus YLR418C, strain cdc73, hits give low values 0.979 | S. cerevisiae deletion strains, locus YML016C, strain PPZ1, hits give low values 0.998 | S. cerevisiae deletion strains, locus YML032C, strain rad52, hits give low values 1.01 | S. cerevisiae deletion strains, locus YML120C, strain ndi1, hits give low values 0.993 | S. cerevisiae deletion strains, locus YML124C, strain tub3, hits give low values 1.01 | S. cerevisiae deletion strains, locus YMR058W, strain fet3, hits give low values 0.996 | S. cerevisiae deletion strains, locus YMR078C, strain ctf18, hits give low values 1.01 | S. cerevisiae deletion strains, locus YMR125W, strain sto1, hits give low values 1.02 | S. cerevisiae deletion strains, locus YMR129W, hits give low values 1 | S. cerevisiae deletion strains, locus YMR205C, strain PFK2, hits give low values 0.969 | S. cerevisiae deletion strains, locus YMR223W, strain ubp8, hits give low values 0.992 | S. cerevisiae deletion strains, locus YMR231W, strain pep5, hits give low values 0.985 | S. cerevisiae deletion strains, locus YMR263W, strain SAP30, hits give low values 1.01 and 0.992 | S. cerevisiae deletion strains, locus YMR307W, strain GAS1, hits give low values 0.941 and 0.992 | S. cerevisiae deletion strains, locus YNL067W, strain RPL9B, hits give low values 1.01 | S. cerevisiae deletion strains, locus YNL071W, strain lat1, hits give low values 0.975 | S. cerevisiae deletion strains, locus YNL128W, strain TEP1, hits give low values 1.01 | S. cerevisiae deletion strains, locus YNL153C, strain GIM3, hits give low values 1.01 | S. cerevisiae deletion strains, locus YNL175C, strain NOP13, hits give low values 1 | S. cerevisiae deletion strains, locus YNL183C, strain NPR1, hits give low values 0.939 | S. cerevisiae deletion strains, locus YNL197C, strain WHI3, hits give low values 0.987 | S. cerevisiae deletion strains, locus YNL209W, strain ssb2, hits give low values 1.01 | S. cerevisiae deletion strains, locus YNL224C, strain SQS1, hits give low values 1.04 | S. cerevisiae deletion strains, locus YNL233W, strain BNI4, hits give low values 1 | S. cerevisiae deletion strains, locus YNL248C, strain rpa49, hits give low values 0.988 | S. cerevisiae deletion strains, locus YNL250W, strain rad50, hits give low values 1.02 | S. cerevisiae deletion strains, locus YNL271C, strain bni1, hits give low values 1.02 | S. cerevisiae deletion strains, locus YNL298W, strain CLA4, hits give low values 1 | S. cerevisiae deletion strains, locus YNL307C, strain MCK1, hits give low values 0.994 | S. cerevisiae deletion strains, locus YNL322C, strain KRE1 (second series), hits give low values 0.993 | S. cerevisiae deletion strains, locus YNL322C, strain KRE1, hits give low values 1.01 | S. cerevisiae deletion strains, locus YNR049C, strain mso1, hits give low values 1 | S. cerevisiae deletion strains, locus YNR052C, strain pop2, hits give low values 1 | S. cerevisiae deletion strains, locus YOL006C, strain TOP1, hits give low values 1.01 | S. cerevisiae deletion strains, locus YOL012C, strain htz1 1.2 | S. cerevisiae deletion strains, locus YOL147C, strain pex11, hits give low values 1.01 | S. cerevisiae deletion strains, locus YOR001W, strain rrp6, hits give low values 0.982 | S. cerevisiae deletion strains, locus YOR061W, strain CKA2, hits give low values 0.995 | S. cerevisiae deletion strains, locus YOR069W, strain VPS5, hits give low values 1 | S. cerevisiae deletion strains, locus YOR070C, strain gyp1, hits give low values 0.996 | S. cerevisiae deletion strains, locus YOR080W, strain dia2, hits give low values 0.981 | S. cerevisiae deletion strains, locus YOR083W, strain WHI5 (second series), hits give low values 1.07 | S. cerevisiae deletion strains, locus YOR083W, strain WHI5, hits give low values 0.954 | S. cerevisiae deletion strains, locus YOR106W, strain vam3, hits give low values 1 | S. cerevisiae deletion strains, locus YOR136W, strain idh2, hits give low values 1 | S. cerevisiae deletion strains, locus YOR144C, strain elg1, hits give low values 1.01 | S. cerevisiae deletion strains, locus YOR184W, strain ser1, hits give low values 1.02 | S. cerevisiae deletion strains, locus YOR231W, strain MKK1, hits give low values 0.997 | S. cerevisiae deletion strains, locus YOR265W, strain rbl2, hits give low values 1 | S. cerevisiae deletion strains, locus YOR270C, strain vph1, hits give low values 0.996 | S. cerevisiae deletion strains, locus YOR290C, strain snf2, hits give low values 0.973 | S. cerevisiae deletion strains, locus YOR316C, strain cot1, hits give low values 1.01 | S. cerevisiae deletion strains, locus YPL051W, strain arl3, hits give low values 0.99 | S. cerevisiae deletion strains, locus YPL055C, strain LGE1, hits give low values 0.999 | S. cerevisiae deletion strains, locus YPL078C, strain atp4, hits give low values 0.971 | S. cerevisiae deletion strains, locus YPL106C, strain sse1, hits give low values 0.952 | S. cerevisiae deletion strains, locus YPL240C, strain hsp82, hits give low values 0.992 | S. cerevisiae deletion strains, locus YPL241C, strain CIN2, hits give low values 0.992 and 1 | S. cerevisiae deletion strains, locus YPL256C, strain CLN2, hits give low values 0.973 | S. cerevisiae deletion strains, locus YPR119W, strain clb2, hits give low values 1.01 | S. cerevisiae deletion strains, locus YPR141C, strain kar3, hits give low values 1.02 | S. cerevisiae deletion strains, locus YPR163C, strain tif3, hits give low values 1.03 | S. cerevisiae deletion strains, locus YPR167C, strain met16, hits give low values 1.01 | S. cerevisiae deletion strains, strain wtn01, hits give low values 1.02 | S. cerevisiae strains, strain wild type, hits give low values 0.993
